Experimental data as given in PubChem BioAssay (NCATS).
Values joined by “and” are separate entries in the source; they are usually repeats but may differ in a detail not shown here. Identical values can stand only once. Inconclusive results are not listed. Values without a mark were called inactive. Active and inactive are the calls of the source. Calls follow the shape of the dose curve; as a rule, active = well fitted activation curve with a large enough effect; inconclusive = small, poorly fitted or top-dose-only effect; inactive = flat fitted curve, though single readings scatter. Numbered stars: 1 amine (or outer) side, 2 acyl side, 3 side chain; on linkers, the order of the positions; unused ones are H or OH. Bridge positions count the residues as written; N and C are the ends. Square brackets hold non-standard residues; d marks the D form. Peptide text beside a SMILES is read from it. I, II: the chains in the order shown. Actinocin(9to1) = Cc1c2oc3c(C)ccc(C(=O)[*:1])c3nc-2c(C(=O)[*:2])c(N)c1=O; NMeV = CN[C@H](C(=O)O)C(C)C; Sar = CNCC(=O)O

assay: qHTS assay for environmental chemicals that activate the Aryl hydrocarbon Receptor (AhR) signaling pathway (AID 651777); details: 1A2-DRE human hepatoma cells, luciferase, 24 h; activation: hits give high values; also: nearly all actives have a fitted effect of over 15% in size; as to activation: % of control where 0% means no effect
Text: National Center for Advancing Translational Sciences [NCATS]
NIH Chemical Genomics Center [NCGC]
U.S. Environmental Protection Agency [EPA]
National Institutes of Environmental Health Sciences [NIEHS]
National Toxicology Program [NTP]
The Aryl hydrocarbon Receptor (AhR) plays a critical role in the development of cancer or neoplasm and its formation is most likely due to genetic mutations and the influence of environment. Exposure to environmental pollutants such as polycyclic aromatic hydrocarbons (PAH), their halogenated derivatives and heterocyclic amines causes the induction of phase I and II enzymes. The transcriptional activation of CYP1A2 is directly regulated by AhR.
A cell based assay (1A2-DRE cells, developed by Puracyp, Inc., CA) was used to assess the activation of AhR. Human hepatoma cells were stably transfected with the dioxin response element (DRE) and CYP1A2 promoter fused to a luciferase gene. Increased luciferase activity can be used to identify the compounds that cause the induction of CYP1A2 and AhR activation.
1,200 cells in 5 uL/well were dispensed into white wall/solid bottom 1536-well plates using a Multidrop Combi (Thermo Scientific) dispenser. Following transfer of 23 nL compound or DMSO vehicle by a pin tool, the plates were incubated 24 hr at 37 C and 5% CO2. 5 ul One-Glo (Promega) was then added to each well and following 30 min incubation at room temperature, luciferase activity was quantified on a ViewLux CCD-based plate reader.
Potency is read from the fitted curve at half-maximal effect.

Which activation does the source give for NC(=NCCCCCCN=C(N)/N=C(\N)Nc1ccc(Cl)cc1)/N=C(\N)Nc1ccc(Cl)cc1 here?
The activation was 2.77% and -7.14% and -8.81%.

For Oc1ccc(Cl)cc1Sc1cc(Cl)ccc1O, which activation is on record?
The activation was 6.02%.

Which activation does the source give for CCCCCCc1ccc(O)cc1O here?
The activation was 1.13% and 0.133%.

For CN(C)/N=N/c1nc[nH]c1C(N)=O, which activation is on record?
The activation was 1.65%.

With Oc1c(Cl)cc(Cl)cc1Sc1cc(Cl)cc(Cl)c1O as the compound, how does the activation read?
Its activation is 4.24% and -3.25%.

Which activation does the source give for CC/C(=C(/CC)c1ccc(O)cc1)c1ccc(O)cc1 here?
Its activation is -2.75% and -1.46%.

For O=c1ccc2ccccc2o1, which activation is on record?
Its activation is -0.0038% and -0.214% and 9.96%.

For Cc1cc(=O)n(-c2ccccc2)n1C, which activation is on record?
The activation was -0.814%.

For C[C@H]1C[C@H]2[C@@H]3CCC4=CC(=O)C=C[C@]4(C)[C@@]3(Cl)[C@@H](O)C[C@]2(C)[C@@]1(O)C(=O)CO, which activation is on record?
Its activation is 0.38%.

Which activation does the source give for COc1cccc2c1C(=O)c1c(O)c3c(c(O)c1C2=O)C[C@@](O)(C(=O)CO)C[C@@H]3O[C@H]1C[C@H](N)[C@H](O)[C@H](C)O1 here?
The activation was 1.88%.

Which activation does the source give for COC1=CC(=O)C[C@@H](C)[C@]12Oc1c(Cl)c(OC)cc(OC)c1C2=O here?
The activation was 0.113%.

With CC(O)(P(=O)(O)O)P(=O)(O)O as the compound, how does the activation read?
Its activation is 0.149%.

With O=C(O)CCCCC(=O)O as the compound, how does the activation read?
Its activation is 0.177%.

For C[C@]12CC[C@@H]3c4ccc(O)cc4CC[C@H]3[C@@H]1CC[C@@H]2O, which activation is on record?
The activation was 1.98%.

For CN(C)C(=S)SC(=S)N(C)C, which activation is on record?
Its activation is -0.314%.

For CC(=O)O[C@]1(C(C)=O)CC[C@H]2[C@@H]3C[C@H](C)C4=CC(=O)CC[C@]4(C)[C@H]3CC[C@@]21C, which activation is on record?
The activation was 0.858% and 1.58%.

With C=CCc1ccc(O)c(OC)c1 as the compound, how does the activation read?
The activation was 1.13% and 0.0788%.

Which activation does the source give for CC(C)(Oc1ccc(Cl)cc1)C(=O)O here?
The activation was -2.05%.

Which activation does the source give for Cc1c2oc3c(C)ccc(C(=O)N[C@@H]4C(=O)N[C@H](C(C)C)C(=O)N5CCC[C@H]5C(=O)N(C)CC(=O)N(C)[C@@H](C(C)C)C(=O)O[C@@H]4C)c3nc-2c(C(=O)N[C@@H]2C(=O)N[C@H](C(C)C)C(=O)N3CCC[C@H]3C(=O)N(C)CC(=O)N(C)[C@@H](C(C)C)C(=O)O[C@@H]2C)c(N)c1=O (I: T[dV]P[Sar][NMeV] / II: T[dV]P[Sar][NMeV]; ester I:1-I:C, II:1-II:C; linker I:N-II:N via Actinocin(9to1)) here?
Its activation is 1.62% and 1.67%.

For C=C(CC)C(=O)c1ccc(OCC(=O)O)c(Cl)c1Cl, which activation is on record?
Its activation is 2.74%.

With CC(C)(C)CC(C)(C)c1ccc(OCCOCC[N+](C)(C)Cc2ccccc2)cc1 as the compound, how does the activation read?
The activation was 2.85% and 2.84%.

With Oc1c(I)cc(Cl)c2cccnc12 as the compound, how does the Potency read?
Its Potency is 44.7 µM (active).

Which activation does the source give for Nc1ccc(C(=O)O)cc1 here?
The activation was -0.596%.

With CC(=O)Oc1ccc(C(c2ccc(OC(C)=O)cc2)c2ccccn2)cc1 as the compound, how does the activation read?
Its activation is 0.887%.

With CC(O)C(=O)O (stereo not given) as the compound, how does the activation read?
Its activation is -0.164%.
